Assay results: the supplement of paper PMC12494721
Structures can show the parent of a compound that is named as a salt.

Test system: Ruminococcus gnavus DSM 108212
Test: growth (OD595) fold change vs plate DMSO controls (fold change (ratio)); higher = more growth
Conditions: incubation time: 27 h, anaerobic, 37 °C
How it was run: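 Absorbance at 595 nm was read after shaking the anaerobic mGAM cultures, which had grown in 96-well plates for 27 h at 37 °C. After blank subtraction and background correction against 20 µM compound solutions in water, a calibration factor of 5 gave OD values. Growth is the fold change against the median of the plate's DMSO controls. Values are the mean of 2 biological replicates, with fold changes above 1.5 set to NA.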

Question: How did the growth turn out when NC[C@H]1O[C@H](O[C@H]2[C@H](O)[C@@H](O[C@H]3O[C@H](CO)[C@@H](O)[C@H](N)[C@H]3O)[C@H](N)C[C@@H]2N)[C@H](N)C[C@@H]1O [Tobramycin] (20 µM) was run?
Answer: The growth was 0.73.

Question: CC(=O)Oc1cccc2c1C(=O)c1c(OC(C)=O)cc(C(=O)O)cc1C2=O [Diacerein] (20 µM) was tested. Which growth did it give?
Answer: The growth was 0.904.

Question: With CCCCc1ncc(/C=C(\Cc2cccs2)C(=O)O)n1Cc1ccc(C(=O)O)cc1 [Eprosartan mesylate] (20 µM) as the molecule, how does the growth read?
Answer: Its growth is 0.916.

Question: For CCCc1nc2c(C)cc(-c3nc4ccccc4n3C)cc2n1Cc1ccc(-c2ccccc2C(=O)O)cc1 [Telmisartan] (20 µM), which growth is on record?
Answer: The growth was 0.953.

Question: With CNC(C)CCC=C(C)C (stereo not drawn) [Isometheptene mucate] (20 µM) as the molecule, how does the growth read?
Answer: The growth was 1.24.

Question: With O=C1CCC(N2C(=O)c3ccccc3C2=O)C(=O)N1 (stereo not drawn) [Thalidomide] (20 µM) as the molecule, how does the growth read?
Answer: The growth was 1.15.

Question: CCN(CC)C(=O)N1CCN(C)CC1 [Diethylcarbamazine citrate] (20 µM) was tested. Which growth did it give?
Answer: The growth was 0.977.

Question: For CCCCCCCN(CC)CCCC(O)c1ccc(NS(C)(=O)=O)cc1 (stereo not drawn) [Ibutilide fumarate] (20 µM), which growth is on record?
Answer: The growth was 1.08.

Question: With CCN(CCCCOC(=O)c1ccc(OC)c(OC)c1)C(C)Cc1ccc(OC)cc1 (stereo not drawn) [Mebeverine hydrochloride] (20 µM) as the molecule, how does the growth read?
Answer: Its growth is 0.632.

Question: N=C(N=C(N)N)N1CCOCC1 [Moroxidine hydrochloride] (20 µM) was tested. Which growth did it give?
Answer: Its growth is 1.39.

Question: For O=c1[nH]c(=O)n([C@H]2C[C@H](O)[C@@H](CO)O2)cc1I [Idoxuridine] (20 µM), which growth is on record?
Answer: Its growth is 0.871.

Question: With Cc1cc(C2CCCCC2)n(O)c(=O)c1 [Ciclopirox ethanolamine] (20 µM) as the molecule, how does the growth read?
Answer: The growth was 1.13.

Question: Which growth does the source give for CC[N+](C)(C)Cc1ccccc1Br [Bretylium tosylate] (20 µM) here?
Answer: Its growth is 0.996.
